Experimental data from PubChem BioAssay AID720542 (National Center for Advancing Translational Sciences (NCATS), 2013).
In all, about 360,000 compounds went through this assay and about 740 (0.21%) were called active. About 2% were inconclusive and are not listed. Calls come from the whole dose curve; as a rule, active = well fitted inhibition curve with a large enough effect; inconclusive = small, poorly fitted or top-dose-only effect; inactive = no such curve, though single readings can be large or run the other way. The entries come from a sample that favours actives as a whole.

Tested on: Plasmodium falciparum AMA1 (3D7) - RON2 peptide interaction
Experiment: qHTS for Inhibitors of AMA1-RON; Towards Development of Antimalarial Drug Lead: Primary Screen; note: nearly all actives have a fitted effect of over 45% in size;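 for activity change, negative = inhibition: 0% = vehicle wells and -100% = peptide control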
Conditions: AlphaScreen AMA1-biotinylated RON2 peptide binding; series mostly up to 58.2 µM; activity change, negative = inhibition: at the top concentration
From the text: Plasmodium, the causative agent of malaria, is one of the world's deadliest parasitic diseases. Currently there is no vaccine available and there is widespread resistance to common anti-malarial drugs. This warrants novel, alternative approaches for developing improved therapy. During infection, one such essential interaction is between two parasite proteins, the apical membrane antigen1 (AMA1) that is translocated onto the merozoite surface and the rhoptry neck protein 2 (RON2), which is transferred to the red blood cells (RBC) membrane during invasion (Besteiro et.al., 2009). Recently, the Miller lab has shown that the interaction between AMA1 and RON2 is essential for junction formation of the parasite with the host cell (Srinivasan et.al., 2011). The binding of the RON2 peptide to the hydrophobic pocket in AMA triggers the formation of the moving junction which provides a firm anchor for the parasite to pull itself into the RBC using its actin-myosin motor; an irreversible step that commits the parasite for invasion. Only one AMA1 and RON2 genes exists in Plasmodium and there are no alternate pathways. Moreover, the region corresponding to RON2 peptide is conserved in all P. falciparum isolates for which sequences are available. The key residues in the AMA1 hydrophobic pocket that binds RON2 are also conserved and indicate a functional constraint governing this essential step in invasion since a short RON2 peptide (RON2L) corresponding to the binding region on AMA1 is sufficient to compete with the native RON2 protein and inhibits invasion (Tonkin et.al, 2011). Therefore, developing small molecule inhibitors of this interaction offers a promising target opening a new arena for anti-malarial therapeutics drug design.
In collaboration with the Miller lab, a quantitative High Throughput Screen using the AlphScreen technology was developed using a recombinant his-tagged AMA1 and a biotinylated RON2 peptide. This fluorescent screen was assayed against the NIH Molecular Libraries Small Molecule Repository (MLSMR). Inhibition of this protein-protein interaction is the desired outcome of this assay. However, due the limitations of this AlphaScreen assay, a large number of artifacts were observed. An AlphaScreen counterscreen was run to identify the true inhibitors, triage compound activity, and weed out false positives.
NIH Chemical Genomics Center [NCGC]
NIH Molecular Libraries Probe Centers Network [MLPCN]
Assay Submitter (PI): Louis Miller, National Institute of Allergy and Infectious Disease (NIAID)
Two microliters of his-tagged AMA1 3D7 allele protein (final concentration 25 nM) was dispensed into a 1,536-well assay plate. Small molecules and positive control peptides were pin-transferred (23 nL or 46 nL) via Kalypsys pin-tool equipped with a 1,536-pin array, resulting in final compound and peptide concentration ranges of 91.5 nM - 57.2 µM, and 15.6 nM - 2.00 µM, respectively. Unlabeled RON2 peptide or R1 peptide ([…]) that specifically binds the 3D7 AMA1 was used as a positive control that inhibited the binding of RON2L to AMA1. After 15 minutes incubation, 1 uL of biotinylated RON2 peptide (final concentration 25 nM) or buffer were dispensed and the assay plate was incubated for an additional 30 minutes at room temperature and protected from light. This was followed by an addition of 1 uL mixture of donor and acceptor beads (10 ug/mL final concentrations for each). The plates were incubated for 30 min at room temperature and read using the EnVision(R) plate reader (PerkinElmer). Maximum inhibition response was normalized to the positive control signal while no inhibition response was normalized to the DMSO treated wells.
Potency is the fitted concentration of half-maximal effect.

Row | Compound | activity change, negative = inhibition | Potency
1 | COc1cc(Cl)c(C)cc1NC(=O)CSc1nnc(CN2CCCC2)o1 | 75.1% (inactive) | 
2 | Cc1ccc(OCC(=O)Nc2cccc3c2CCCC3)cc1C | 10.4% (inactive) | 
3 | O=C(NC(=O)c1ccc(Cl)c(Cl)c1)OC1CCS(=O)(=O)C1 (stereo unspecified) | 0.692% (inactive) | 
4 | O=C(NCCOc1ccccc1F)Nc1ccc(Br)cc1 | -2.52% (inactive) | 
5 | COc1cc(C(=O)NNC(=O)CN2C(=O)NC3(CCCC3)C2=O)cc(OC)c1OC | 23.7% (inactive) | 
6 | COc1ccccc1/C=C/C=N/NC(=O)CN1CCN(Cc2ccccc2)CC1 | 2.67% (inactive) | 
7 | Cc1ccc(CN2CCN(/N=C/c3ccco3)CC2)c(C)c1 | -3.91% (inactive) | 
8 | CCOC(=O)C1(Cc2ccccc2C(F)(F)F)CCN(C(=O)c2cc(C)n(C)n2)CC1 | -2.34% (inactive) | 
9 | CCCCN1C(=O)CCC(C(=O)O)C1c1ccc(OC)cc1 (stereo unspecified) | -2.98% (inactive) | 
10 | C[C@H](CO)N1C[C@H](C)[C@@H](CN(C)C(=O)NC2CCCCC2)Oc2ccc(NC(=O)c3ccncc3)cc2C1=O | -2.89% (inactive) | 
11 | CN(C)C(=O)CSc1n[nH]c(-c2ccco2)n1 | -7.33% (inactive) | 
12 | CS(=O)(=O)c1ccc(Cl)c(NC(=O)COC(=O)c2ncc(Cl)c(Cl)c2Cl)c1 | 7.73% (inactive) | 
13 | Cc1nc([N+](=O)[O-])nn1C12CC3CC(CC(Br)(C3)C1)C2 | -0.205% (inactive) | 
14 | O=S1(=O)CCN(Cc2ccccc2Cl)CC1 | -14% (inactive) | 
15 | CCOC(=O)C1CCCN(C(=O)c2ccc(CS(=O)(=O)c3ccc(Br)cc3)o2)C1 (stereo unspecified) | -3.02% (inactive) | 
16 | CC1(C(=O)NCC2CCOCC2)Cc2c(-c3cccc(C(N)=O)c3)ccnc2O1 (stereo unspecified) | -0.312% (inactive) | 
17 | CC(CC(=O)Nc1ccc(F)cc1F)S(=O)(=O)c1ccc2c(c1)NC(=O)CO2 (stereo unspecified) | -11.5% (inactive) | 
18 | CCC(=C/c1sc2ccc3ccccc3c2[n+]1C)/C=C1\Sc2ccc3ccccc3c2N1C |  | 35.5 µM (active)
19 | Cc1c(S(=O)(=O)NCc2ccccc2)c(=O)n(C)c(=O)n1C | 0.652% (inactive) | 
20 | O=C(CSc1nnc(-c2cccs2)n1Cc1ccccc1)N1CCc2ccccc2C1 | -1.23% (inactive) | 
21 | CCCCc1nc2c(=O)[nH]c3ccccc3c2o1 | 4.28% (inactive) | 
22 | Oc1ccc2ccccc2c1N=Nc1nccs1 |  | 28.2 µM (active)
23 | CCN(C(=O)COC(=O)c1sccc1C)c1c(N)n(Cc2ccccc2)c(=O)[nH]c1=O | 3.44% (inactive) | 
24 | O=C(COC(=O)CNS(=O)(=O)c1ccccc1)NC12CC3CC(CC(C3)C1)C2 | -5.62% (inactive) | 
25 | O=C(CN1C(=O)NC2(CCCCCCC2)C1=O)NCc1ccc(F)cc1 | 2.43% (inactive) | 
26 | COc1ccc(OC)c(C2C3=C(N=c4s/c(=C\c5cccc(O)c5)c(=O)n42)c2ccccc2CC3)c1 (stereo unspecified) | -12.8% (inactive) | 

Row | Compound | activity change, negative = inhibition | Potency
27 | CC(C)(C)c1nnc(N/N=C/c2ccc(O)cc2)n(N)c1=O | 46.9% (inactive) | 
28 | COC(=O)c1ccc(NC(=O)CSc2nnc(C3CC3)n2C)cc1 | -1.1% (inactive) | 
29 | O=C(Nc1cccc(S(=O)(=O)NC2=NCCC2)c1)C1CCCCC1 | 16.3% (inactive) | 
30 | O=C(CSc1nnc2ccc(-c3ccncc3)nn12)N1CCCCC1 | 18.5% (inactive) | 
31 | CCCCN(C(=O)CSCc1ccc(C)cc1)c1c(N)n(Cc2ccccc2)c(=O)[nH]c1=O | -24.8% (inactive) | 
32 | Cc1cc(NC(=O)CCS(=O)(=O)c2ccc(F)cc2)no1 | -10% (inactive) | 
33 | Cc1occc1-c1nnc(SCC(=O)NC2CCCCC2)o1 | -2.44% (inactive) | 
34 | Cc1ccc(-c2nnn(CC(=O)N(CCO)C(C(=O)NC(C)(C)C)c3ccncc3)n2)cc1 (stereo unspecified) | -5.68% (inactive) | 
35 | Cc1csc(=O)n1CCC(=O)OCC(=O)Nc1ccc(N2CCOCC2)cc1 | 14.1% (inactive) | 
36 | O=C(O)CSC(NC(=O)c1cccnc1)(C(F)(F)F)C(F)(F)F | -2.41% (inactive) | 
37 | CC(C)CC(=O)N1CCN(Cc2cccc(Cl)c2)CC1 | -21.8% (inactive) | 
38 | C=CCNc1nc(N)c(C(=C(C#N)C#N)c2ccccc2)s1 | 19.2% (inactive) | 
39 | O=C(O)CCCN1C(=O)c2ccccc2Sc2ncccc21 | -0.796% (inactive) | 
40 | C=CCn1c(SCc2c(C(=O)OC)sc(N)c2C(=O)OC)nnc1-c1ccc(Cl)cc1 | 10.1% (inactive) | 
41 | CN(C)/C=C(/C(=O)c1ccc(F)cc1)S(=O)(=O)c1ccc(F)cc1 | -2.22% (inactive) | 
42 | COc1cc(C(=O)OCC(=O)N(CC(C)C)C2CCS(=O)(=O)C2)ccc1OCC(C)C (stereo unspecified) | 8.24% (inactive) | 
43 | COc1cccc(-n2c(=O)c3c(C)c(C(=O)N(C)C)sc3n(CC(=O)NCCc3ccc(OC)c(OC)c3)c2=O)c1 | 4.48% (inactive) | 
44 | Cc1cccc(C)c1NC(=O)CN1C(=O)C(C)Oc2ccccc21 (stereo unspecified) | -12.1% (inactive) | 
45 | CCCCN(C(=O)c1ccc(OC(F)(F)F)cc1)c1c(N)n(CCC)c(=O)[nH]c1=O | 5.06% (inactive) | 
46 | CCOc1ccc(OCC)c(NC(=O)C2CCN(S(=O)(=O)c3c(C)noc3C)CC2)c1 | -11.4% (inactive) | 
47 | CC(=O)Nc1ccc(S(=O)(=O)Nc2nc3n(n2)C(c2ccccc2)CC(=O)N3)cc1 (stereo unspecified) | -0.175% (inactive) | 
48 | COc1ccc(/C(N)=N/OC(=O)Oc2ccccc2)cc1 | -11.4% (inactive) | 
49 | OC(c1ccc(Cl)cc1)C(CN1CCOCC1)c1ccccc1 (stereo unspecified) | -4.17% (inactive) | 
50 | COc1ccc2occ(C(=O)c3ccc(N=C(C)N(C)C)cc3)c2c1 | -7.37% (inactive) | 
51 | COc1ccc(CCNC(=O)C(=O)NCC2OCCN2S(=O)(=O)c2ccc(OC)c(C)c2)cc1 (stereo unspecified) | 9.2% (inactive) | 
